Hit rate of the full screen: of about 94,000 compounds, about 6,200 (6.6%) were called active. About 31% were inconclusive and are not listed. The call rests on the fitted dose curve; in most records, active means well fitted inhibition curve with a large enough effect; inconclusive means small, poorly fitted or top-dose-only effect; inactive means flat fitted curve, though single readings scatter. Shown is part of a subset that was picked to be rich in actives. Where a call stands in place of a potency, no number is given.
Potency means the concentration at half of the fitted maximal effect.

The assay in a line: Cytotoxic Profiling in HEK 293 Cell Line of Diverse Libraries Using Quantitative High-Throughput Screening. Further: nearly all actives have a fitted effect of over 60% in size. Conditions: HEK 293 viability, ATP luminescence (CellTiter-Glo), 48-72 h; series mostly up to 115 µM. The source says: Cell-based phenotypic screening is a commonly used approach to discover biological pathways, novel drug targets, chemical probes and high-quality hit-to-lead molecules. Many hits identified from high-throughput screening campaign are ruled out through a series of follow-up potency, selectivity/specificity, and cytotoxicity assays. Prioritization of molecules with little or no cytotoxicity for a more in-depth downstream evaluation influence the future direction of projects, so cytotoxicity profiling of the screening libraries at early stage is essential for increasing the likelihood of candidate success. In this study, we analyzed results from a cell-based cytotoxicity screening campaign, comprising nearly 10,000 compounds in NCATS annotated libraries, and over 100,000 compounds in a diversity library, evaluated in four normal cell lines (HEK 293, NIH 3T3, CRL-7250 and HaCat) and a cancer cell line (KB 3-1, a HeLa subline) with overall screening outcomes, hit rates, pan-activity and selectivity. For the annotated library, we also examined the primary targets and mechanistic pathways regularly associated with cell death. To our knowledge, this is the first study to use high-throughput screening to profile large libraries for cytotoxicity assessment in both normal and cancer cell lines. In summary, the results generated here constitutes a valuable resource for the scientific community and provides insight on identifying cytotoxic compounds with particular mechanisms of action, and prioritizing compounds with suitable cytotoxicity profile for further evaluation.
HEK 293 cells were seeded into white 1536-well plates using a Multidrop Combi peristaltic dispenser (ThermoFisher, Waltham, MA) at a density of 250 cells/well in 5 uL of medium respectively. A pintool (Kalypsys) was used to transfer 23 nL of compound solution to the 1536-well assay plates. After 48 or 72 hr incubation at 37 degree Celsius, 5% CO2 and 95% humidity, 2.5 uL of CellTiter-Glo (Promega) was dispensed into each well using a dispenser (Aspect Automation, St. Paul, MN) with solenoid valves (Lee Valves, Westbrook CT). Plates were left at room temperature for 10 min before imaging the ATP-coupled luminescence using a ViewLux microplate imager (PerkinElmer, Waltham, MA).
On the technique in general: In ATP-based viability assays light output follows the ATP content of the culture.
Take `COc1ccc(C(=O)NCc2nnc3ccc(-c4ccccc4)nn23)c(OC)n1`: the Potency entry is “inactive”.
As to `COc1ccc(C2(C(=O)N3CCC4(CC3)NCCc3c4[nH]c4ccccc34)CC2)cc1`, the Potency is 35.5 µM (active).
Under `CCOc1ccc(C(=O)N2CCCC(c3noc(COC)n3)C2)cc1` (centres undefined) stands “inactive”; under `Cc1cnc(C)n1CCN`, “inactive”.
Consider `O=C(Cn1ccn2nc(-c3ccc(F)cc3)c(CO)c2c1=O)Nc1ccc(F)cc1F`, for which the Potency result is “inactive”.
Consider `Cc1ncsc1C1N(C2CCN(C(=O)C3CC3)CC2)C(=O)C12CCCC2` (centres undefined), for which the Potency entry was “inactive”.
For the molecule `COCc1cc(C[C@@H]2CC[C@H](O)[C@@H](CN(C)C)O2)no1`, the Potency result is “inactive”.
Under `COC(=O)c1nc(NC(=O)Cn2nc3c(cc2=O)CCCCC3)sc1C` stands “inactive”; under `O=C(NC1CCCN(c2cc(-c3ccc(Cl)cc3)[nH]n2)C1)c1ccncc1` (centres undefined), 39.8 µM (active).
Regarding `COc1ccc(CNC(=O)c2cc3n(n2)CC(c2ccc4c(c2)OCO4)OC3)c(OC)c1` (centres undefined), the Potency was 35.5 µM (active).
With `O=C1OCCN1C1CCN(S(=O)(=O)c2ccccc2)CC1` the entry was “inactive”; with `CC(C)NC(=O)N1CCCC1c1noc(COc2ccc(F)cc2)n1` (centres undefined), “inactive”.
As for `O=C(C1NCCc2[nH]cnc21)N1CCc2nnc(-c3ccccc3)n2CC1` (centres undefined), the Potency entry is “inactive”.
Consider `COc1ccc(C(=O)N[C@@H]2CCC[C@@H]2C(=O)NCc2ccc3c(c2)OCO3)cc1`, for which the Potency entry was “inactive”.
Under `Cc1ccc(S(=O)(=O)N(C)CC2CCOCC2)cc1F` stands “inactive”; under `COc1ccc(CN2CCCC(c3[nH]ccc3C(N)=O)C2)cc1Cn1ccnc1` (centres undefined), “inactive”; under `COc1cccc(CC(=O)N2CCC(N3C(=O)CCC3C(=O)NCc3ccccc3)CC2)c1` (centres undefined), “inactive”.
With `CN(Cc1ccc(-c2ccccc2)cc1)C(=O)c1ccccc1F` the figure was 89.1 µM (active); with `CC(C)CCN(C1CCOCC1)C1CCN(Cc2cccnc2)CC1`, “inactive”; with `Cc1nc(CCNS(=O)(=O)c2cccnc2)no1`, “inactive”.
Under `COc1ccc(F)cc1-c1ncc2c(n1)OCCN(CC1CC1)C2=O` stands “inactive”; under `CC(C)NC(=O)NC1CCN(c2ccc3nnc(-c4ccccc4)n3n2)C1` (centres undefined), “inactive”; under `COc1ccc(NC(=O)[C@@H]2C[C@@H](c3ccc(F)cc3)N(CCOc3ccccc3)C2)cn1`, 39.8 µM (active).
With `CN(C)CCNC(=O)[C@H]1C[C@@](C)(C(=O)O)N(C)[C@H]1c1ccc(Cl)cc1`, the Potency entry was “inactive”.
With `Brc1cccc(-c2noc(-c3nc(-c4ccncc4)no3)n2)c1` the entry was “inactive”.
Under `O=C(c1ccccc1)N1Cc2ccccc2CC2(CCCN2CC2CCNC2)C1` (centres undefined) stands 79.4 µM (active).
With `COCc1cc(=O)n(CC(=O)Nc2ccc(C)cc2)c(N2CCOCC2)n1`, the Potency entry was “inactive”.
Under `COc1ccc(-n2nc(C3CCN(C(=O)c4ccc(Cl)nc4)CC3)[nH]c2=O)cc1` stands “inactive”; under `Cc1ccc(CS(=O)(=O)N2CCC(C3CCNC3)CC2)cc1C` (centres undefined), 89.1 µM (active).
With `O=[S+]([O-])(c1ccccc1)N1CCC2(CC(c3cccnc3)=NO2)C1` (centres undefined), the Potency entry is “inactive”.
Under `COc1ccc(NC(=O)c2ccc3c(c2)N(S(C)(=O)=O)CC3)cc1OC` stands “inactive”; under `O=C(CCC1CCN(S(=O)(=O)c2ccccc2)CC1)NCc1ccccn1`, “inactive”.
Under `COc1ccc(-c2ccc(C(=O)N3CCN(C(=O)c4cccc(Cl)c4)CC3)cc2)nn1` stands “inactive”; under `Cc1ccc([S+](=O)([O-])N2CCN(C(=O)c3nc4cccnc4n(C4CCCC4)c3=O)CC2)cc1`, 39.8 µM (active).
Take `COc1cccc(CN2CCN(c3ncccc3Cl)CC2CCO)c1` (centres undefined): the Potency entry was “inactive”.
With `CCN1C(=O)CCN(Cc2cnn(CC)c2C)CC12CCOCC2` the entry was “inactive”.
With `Cc1ccccc1C(=O)N1C(C(=O)NCC2CCCO2)COC12CCN(C(=O)c1cccs1)CC2` (centres undefined) the entry was “inactive”; with `CC(=O)NCC(=O)N1Cc2ccccc2CC2(CCCN2Cc2cccnc2)C1` (centres undefined), “inactive”.
For the molecule `c1cc(CN2CCOC[C@H]2c2ncc(-c3ccncc3)[nH]2)ccn1`, the Potency entry is “inactive”.
On to `COCCn1ncc(N2CCCC(CC(=O)Nc3ccc(C)cc3)C2)cc1=O` (centres undefined), for which the Potency result was “inactive”.
For the molecule `COc1ccc(C2Cn3nnc(C(=O)N4CCC(C(=O)NCc5ccc(C)cc5)CC4)c3CO2)cc1` (centres undefined), the Potency entry is “inactive”.
Regarding `COc1ccc(C2(C(=O)NCc3cccc(C(F)(F)F)c3)CCOCC2)cc1`, the Potency entry was “inactive”.
With `Cc1ccccc1CNC(=O)C1CCCN(Cc2cccnc2)CCC(=O)NCC1` (centres undefined) the entry was “inactive”; with `CC1(c2ccccc2)N(Cc2ccccc2)C(=O)OC12CCN(c1ccncc1)CC2` (centres undefined), 89.1 µM (active).
Take `CCN1CCCCC12Cc1ccccc1CN(S(C)(=O)=O)C2` (centres undefined): the Potency result is “inactive”.
For `COCCN1C(=O)c2ccccc2C(C(=O)NC2CC2)C12CCCCC2` (centres undefined), the Potency result was “inactive”.
With `CC1=C[C@@H](CN2CCOCC2)[C@H](C(C)C)C[C@H]1Cc1nnc(-c2ccc([N+](=O)[O-])cc2)o1` the figure was 39.8 µM (active); with `Cc1ccc(Cl)cc1NC(=O)CN1C(=O)NC(c2ccc(Cl)cc2)C2=C1COC2=O` (centres undefined), 12.6 µM (active).
With `CSCC(=O)N1CCc2[nH]nc(-c3ccc4c(c3)OCO4)c2C1` the entry was “inactive”.

The values above are taken from PubChem BioAssay AID1345083 (National Center for Advancing Translational Sciences (NCATS), 2018).
